PubChem BioAssay AID1159580 (chemical genetic matrix, 2015)
Several values for one entry are separate records, joined by “and”; a condition that tells them apart may be missing. Identical values can stand only once. Screen size: about 5,500 compounds; about 2,000 (36%) were called active. Roughly 18% stayed inconclusive and do not appear here. No stated cut-off is given here; in the data, active means normalized growth mostly below about 0.91 (no sharp cut-off); inconclusive means no clear call, values can overlap the other calls; inactive means mostly above about 0.92. Some of the results follow.

Assay: chemical genetic growth profiling, strain panel (AID 1159580);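 further: tested at 20 µM; growth read once vehicle control cultures reached saturation at 30 °C; 1 = growth at the plate median or of vehicle wells; lower values mean less growth of the strain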
Conditions: S. cerevisiae deletion strains, growth OD

Measured: normalized growth

Cc1cc(O)c(C)c(O)c1C(=O)O
inactive: locus YAL021C, strain ccr4, hits give low values 0.989 | locus YAL026C, strain drs2, hits give low values 0.979 | locus YAL030W, strain snc1, hits give low values 0.999 | locus YBL061C, strain skt5, hits give low values 0.989 | locus YBR009C, strain hhf1, hits give low values 0.97 | locus YBR021W, strain FUR4, hits give low values 0.986 | locus YBR023C, strain chs3, hits give low values 0.981 | locus YBR171W, strain sec66, hits give low values 0.99 | locus YBR229C, strain ROT2, hits give low values 0.993 | locus YBR231C, strain swc5, hits give low values 0.992 | locus YBR279W, strain paf1, hits give low values 0.984 | locus YCL011C, strain gbp2, hits give low values 0.991 | locus YCL016C, strain dcc1, hits give low values 0.99 | locus YCL029C, strain bik1, hits give low values 0.976 | locus YCL061C, strain MRC1, hits give low values 1.01 | locus YCL069W, strain vba3, hits give low values 0.995 | locus YCR088W, strain abp1, hits give low values 0.988 | locus YDL005C, strain med2, hits give low values 0.984 | locus YDL035C, strain GPR1, hits give low values 1.03 | locus YDL040C, strain nat1, hits give low values 0.99 | locus YDL074C, strain BRE1, hits give low values 1.06 | locus YDL101C, strain DUN1, hits give low values 0.986 | locus YDL134C, strain PPH21, hits give low values 0.978 | locus YDL185W, strain tfp1, hits give low values 0.964 | locus YDL192W, strain arf1, hits give low values 0.997 | locus YDR001C, strain nth1, hits give low values 0.981 | locus YDR069C, strain doa4, hits give low values 0.956 | locus YDR101C, strain arx1, hits give low values 1.04 | locus YDR137W, strain rgp1, hits give low values 0.899 | locus YDR159W, strain sac3, hits give low values 0.983 | locus YDR162C, strain NBP2, hits give low values 1.03 | locus YDR195W, strain ref2 0.977 | locus YDR297W, strain sur2, hits give low values 0.986 | locus YDR318W, strain mcm21, hits give low values 0.979 | locus YDR334W, strain swr1, hits give low values 0.975 | locus YDR335W, strain msn5, hits give low values 0.985 | locus YDR388W, hits give low values 1 | locus YDR392W, strain spt3, hits give low values 0.931 | locus YDR502C, strain sam2, hits give low values 0.98 | locus YEL003W, strain gim4, hits give low values 0.978 | locus YEL037C, strain rad23, hits give low values 0.976 | locus YEL061C, strain CIN8 (second series), hits give low values 0.979 | locus YEL061C, strain CIN8, hits give low values 1 | locus YER015W, strain faa2, hits give low values 0.987 | locus YER016W, strain bim1, hits give low values 0.991 | locus YER110C, hits give low values 0.984 | locus YER111C, strain swi4, hits give low values 0.985 | locus YER155C, strain BEM2 (second series), hits give low values 0.968 | locus YER155C, strain BEM2, hits give low values 0.988 | locus YER167W, strain BCK2, hits give low values 1.01 | locus YFR010W, strain ubp6, hits give low values 0.975 | locus YGL078C, strain dbp3, hits give low values 0.95 | locus YGL086W, strain mad1, hits give low values 0.997 | locus YGL167C, strain pmr1, hits give low values 0.974 | locus YGL173C, strain kem1, hits give low values 0.984 | locus YGL227W, strain vid30, hits give low values 0.995 | locus YGL240W, strain doc1, hits give low values 0.906 | locus YGL248W, strain PDE1, hits give low values 0.978 | locus YGL253W, strain hxk2, hits give low values 0.993 | locus YGR078C, strain PAC10, hits give low values 0.976 | locus YGR135W, strain pre9, hits give low values 0.925 | locus YGR252W, strain gcn5, hits give low values 0.926 | locus YHR013C, strain ard1, hits give low values 0.954 | locus YHR027C, strain rpn1, hits give low values 0.997 | locus YHR030C, strain SLT2, hits give low values 1.04 | locus YHR079C, strain IRE1 (second series), hits give low values 0.993 | locus YHR079C, strain IRE1, hits give low values 1.02 | locus YHR094C, strain hxt1, hits give low values 0.981 | locus YHR129C, strain ARP1, hits give low values 1.01 | locus YHR142W, strain chs7, hits give low values 1.02 | locus YHR200W, strain rpn10, hits give low values 0.96 | locus YIL066C, strain RNR3, hits give low values 1.01 | locus YIL073C, strain SPO22, hits give low values 0.806 | locus YIL125W, strain kgd1, hits give low values 1 | locus YIR030C, strain dcg1, hits give low values 0.989 | locus YJL092W, strain hpr5, hits give low values 1 | locus YJL095W, strain BCK1 (second series), hits give low values 1 | locus YJL095W, strain BCK1, hits give low values 0.988 and 1.05 | locus YJL115W, strain asf1, hits give low values 0.983 | locus YJL129C, strain trk1, hits give low values 0.995 | locus YJL134W, strain LCB3, hits give low values 1 | locus YJL154C, strain vps35, hits give low values 0.986 | locus YJL164C, strain tpk1, hits give low values 1.01 | locus YJL166W, strain qcr8, hits give low values 0.961 | locus YJL168C, strain set2, hits give low values 0.982 | locus YJL187C, strain SWE1 (second series), hits give low values 0.985 | locus YJL187C, strain SWE1, hits give low values 0.992
